These entries were drawn from the full list. No count for the full screen is at hand.
B1: il2ra_site1_1z92_sap_9_mot_HHH_b1_04604_af2_000000029_0001_42_56_H_._3020bb65e3c0c4c1750efda2a61ed53f_0001_1_af2_0001_0000300015_0000001_0_0001 (protein)
chain: SEEYLEEQLRRKLELGNIEDAARALFKFIAAAAGDPEQAEEFLEELLKRAGVPPEVIEKILEEAK
B2: il2ra_site1_2b5i_normal_mot_HHH_b2_00231_000000175_0001_20_36_H_._HHH_b2_07547_0001_0000100002_0000001_0_af2pred_0001_af2pred (protein)
chain: SSSSDVWELYLRASRLFLRGNPEEAERLLEEAIELAERLGDPEIAKQLEEMLRHVRRSLSSSSSS
B3: il2ra_site2_3nfp_sap_20_mot_ce0e691d864d74cc0dee145e42b7b696_0001_1_af2_000000051_0001_34_49_H_._HHH_b1_03816_af2_0001_0000500031_0000001_0_0001 (protein)
chain: SSSSSDEEKLEEARELYEEGNPEEARKILLHLVSEAEEKGDRELLFRIMALANEVAAALISSSSS
B4: il2ra_site2_3nfp_normal_mot_HHH_b1_05918_af2_000000127_0001_23_40_H_._HHH_b1_07797_0001_0000400047_0000001_0 (protein)
chain: SSSSSEAEEYLRAALLLAELALREGDEENARRSLELAIQLAEHKGNPELLEELEELLEEINSSSS
B5: il2ra_site1_3nfp_sap_8_mot_119b7766384adbe86006a62bce89dba1_0001_af2_000000092_0001_18_32_H_._HHH_b2_02632_0001_0000300007_0000001_0_0001 (protein)
chain: SSSSDARELLFEAAEILDELAERGDHEELKRFAEEVIEELEELGNRQAARMIRWLVERALSSSSS
B6: il2ra_site2_3nfp_sap_22_mot_HHH_b2_08245_000000023_0001_41_55_H_._HHH_b2_07283_0001_0000300027_0000001_0_0001 (protein)
chain: SSSSDVEERIEELLKEIEELLEKGDPEEAERLLLEVALLAWETGDFEAFAAVTRLLERVQSSSSS
B7: il2ra_site1_2b5i_sap_18_mot_89dc1dc23437faef961419e82e151d9c_0001_af2_000000202_0001_15_32_H_._9f08b0091ee0dae2b2d48aa630d4ec63_0001_1_0001_0000400022_0000001_0 … (protein)
chain: SSSSSIEELLEAMLELAEELIENGNPEEARAILLLARRAARAHGNPEYVKELERLLRELLSSSSS
B8: il2ra_site2_3nfp_normal_mot_HHH_b1_05158_000000192_0001_1_17_H_._HHH_b1_05195_0001_0000600013_0000001_0_af2pred_0001_af2pred (protein)
chain: SSSSSSDSELTFLLILLEALLEEVDDPEIRELLEEALEELREKKDPEIARKVLKEASEYLSSSSS
B9: il2ra_site2_3nfp_sap_26_mot_HHH_b1_00015_000000185_0001_19_35_H_._HHH_b2_06138_0001_0000600047_0000001_0_0001_af2pred_0001_af2pred (protein)
chain: SSSSSSDEEEEVEKLLEEAKHIEDEFELYAVLADAARIAFELKDEELRRLVKEVRHELSSSSSSS
B10: il2ra_site1_1z92_normal_mot_HHH_b1_08597_af2_000000202_0001_42_56_H_._6e12af4a48b4634929ba45889b8be782_0001_0001_0000600034_0000001_0 (protein)
chain: NVEWAIENLERLARLQGNPEVERVLRRVLELLKKNEEEAEEFLEELVRELGDKLLRLLLRMLKTA
B11: il2ra_site1_1z92_sap_14_mot_1581cc1c700002558836ca695aafbf97_0001_1_af2_000000099_0001_17_32_H_._d5167a162c519d043ddc16d89768c28c_0001_1_0001_0000100008_0000001 … (protein)
chain: SLEEEIERALKEAGVPPEEIEAIKRDIRRTQEFGIPPRSIALAVLRALKSHDEELAERVEELLRK
B12: il2ra_site1_1z92_normal_mot_HHH_b2_05238_af2_000000252_0001_38_55_H_._HHH_b1_01495_af2_0002_0000300012_0000001_0_af2pred_0001_af2pred_1 (protein)
chain: SSSSSKEESLELAERAARRAIEAGNERSARRLLKFVIEAAEELGNEELLEELEELLERLESSSSS
B13: il2ra_site2_2erj_sap_29_mot_dcd9809507f71d420582ead1f1e1bbb3_0001_000000226_0001_37_50_H_._HHH_b1_02896_af2_0001_0000500038_0000001_0_0001 (protein)
chain: SSSSSSLHELYELANRLMHALSNGDEELLEELLEELEELAKELQSDTAREIVENIRRRLSSSSSS
B14: il2ra_site1_1z92_sap_17_mot_c66c727fe7b11027095aa3ef302aaf37_0001_000000167_0001_38_52_H_._665b9007e6d0b9979c9b0c82f83b8fcc_0001_0001_0000200023_0000001_0_0001 (protein)
chain: SSSSDSRERIEELAEFLARDIKMTGNPWARRLLELLLEKAEKLGDEELREIIEQLLEELRSSSSS
B15: il2ra_site1_3nfp_sap_16_mot_HHH_b1_00461_af2_000000238_0001_1_17_H_._HHH_b2_08025_0001_0000300024_0000001_0_0001_af2pred_0001_af2pred_swapped (protein)
chain: SSSSSRILRFLEELARKAFERNDKKQLEAILKLIRKAAKQFKDEEVEELLELVEELLKKLSSSSS
B16: il2ra_site2_2erj_normal_mot_HHH_b1_05204_000000269_0001_1_15_H_._HHH_b1_00954_0001_0000200014_0000001_0_1_af2pred_0001_af2pred (protein)
chain: SSSSDLEEELRRLLEELEELVKEGDEKKFMEVALRVAKLVIENNDEEAAKLLLRLLRELRSSSSS
B17: il2ra_site2_2erj_sap_27_mot_HHH_b1_08185_000000063_0001_41_55_H_._HHH_b1_03158_0001_0000300009_0000001_0_0001_af2pred_0001_1_af2pred_swapped (protein)
chain: SSSDAQERAREVLEEVIELLRQGNHEEAKKLLEEAREILEELGDRAAVRLIEAALRLLESLSSSS
B18: il2ra_site2_2erj_sap_22_mot_c2bf78bdce995293a161f7082e24b401_0001_af2_000000082_0001_17_32_H_._HHH_b2_05133_0001_0000600016_0000001_0_0001 (protein)
chain: SSSSDEELHEIFELLSLLLEAIQKGDDELFKKLVEEVRQLIEEKGSPNLREILEWLERHFHSSSS
B19: il2ra_site2_3nfp_normal_mot_HHH_b1_04264_000000089_0001_1_18_H_._332cd829babfe32ea4315b179459513b_0001_1_0001_0000100003_0000001_0 (protein)
chain: SQEVFEVIHKLREEGDPELAISLFALLAELLLHPENEELREKLEELLEIIKKNPEEAREVARKLP

target: il2ra, P01589; assay: yeast display titration
Sequence (P01589 whole entry): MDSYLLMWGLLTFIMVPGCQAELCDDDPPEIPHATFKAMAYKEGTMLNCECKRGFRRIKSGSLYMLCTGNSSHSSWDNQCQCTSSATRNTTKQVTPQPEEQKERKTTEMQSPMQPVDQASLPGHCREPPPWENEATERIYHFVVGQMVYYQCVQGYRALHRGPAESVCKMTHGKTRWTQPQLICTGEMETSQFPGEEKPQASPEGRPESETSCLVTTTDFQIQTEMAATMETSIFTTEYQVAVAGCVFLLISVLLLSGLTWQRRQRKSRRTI

Apparent Kd, inactive:
B1 no binding seen
B2 no binding seen
B3 no binding seen
B4 no binding seen
B5 no binding seen
B6 no binding seen
B7 no binding seen
B8 no binding seen
B9 no binding seen
B10 > 311 nM
B11 no binding seen
B12 no binding seen
B13 no binding seen
B14 no binding seen
B15 no binding seen
B16 no binding seen
B17 no binding seen
B18 no binding seen
B19 no binding seen

From PMC10163288
